“And” between values parts separate entries of the source, which are not always exact repeats. Equal values may be shown once. Compounds without any hit were thinned out: in the full panel of roughly 83,000, 20% have a hit.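 Compound tested at a single concentration for 48 hours in 96-well plates; a percent growth value below 10 was scored as active.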 The source made the active and inactive calls.

For the assay, the system named is UACC-62 melanoma. Put plainly: NCI-60 one-dose screen, 48 h (100 = growth as untreated, 0 = no growth, -100 = all killed). Conditions: 10 µM unless noted.
For `CC1CCCC(=O)O1` (stereo not given), the growth was 109% (inactive) and 101% (inactive).

As to `Cc1ccc(S(=O)(=O)NCN2C(=O)c3ccccc3C2=O)cc1`, the growth is 111% (inactive).

As to `O=C(N/N=C/c1cccc2ccccc12)C1CC1`, the growth was 92.3% (inactive) and 99.8% (inactive).

Take `CN(C)CCCNC1=C(Cl)C(=O)c2ccccc2C1=O`: the growth was 28.6% (inactive) and -13.8% (active).

On to `COc1ccc2nc(Cl)cc(C)c2c1`, for which the growth was 94.4% (inactive) and 95.2% (inactive).

With `CN(C)c1ccc(C(=C2C=CC(=[N+](C)C)C=C2)c2ccccc2Cl)cc1`, the growth was -70.6% (active) and -73.3% (active).

In the case of `OCc1ccccn1`, the growth was 103% (inactive).

On to `Nc1ccccc1SC1CC(=O)N(c2cccc3ccccc23)C1=O` (stereo not given), for which the growth is 82.6% (inactive).

On to `CC(=O)Nc1cccc2c1CCCC2`, for which the growth is 107% (inactive) and 102% (inactive).

Take `CCN1CCN(CCNc2nccc(-c3c(-c4cccc(O)c4)nc4sccn34)n2)S1(=O)=O`: the growth was 0.351% (active) and 0.223% (active).

`NC(=O)c1ccccc1OCC(O)CO` (stereo not given): the growth was 98.5% (inactive).

With `Nc1ccccc1Nc1ccccc1`, the growth is 98.8% (inactive) and 99.3% (inactive).

As to `N/C(=N\N=C\c1ccc2c(c1)OCO2)N/N=C\c1ccc2c(c1)OCO2`, the growth is 112% (inactive) and 90.7% (inactive).

For the compound `N#C/C(=C/c1c(O)ccc2ccccc12)C(N)=O`, the growth is 104% (inactive).

As to `Oc1ccc(/C=C/c2ccccc2)cc1`, the growth is 56.3% (inactive) and 53.4% (inactive).
